Assay [1] concerns PRMT1 (protein arginine N-methyltransferase 1). The assay is described as follows: small molecules binding arginine methyltransferase PRMT1 – biochemical, small-molecule microarray, 635 nm fluorescence, primary screen (AID 1088).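 Further: binding of Prmt1 protein to compounds spotted on small-molecule microarray slides.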 As to conditions: higher = more signal.
Assay [2] can be described thus: growth effects on S. cerevisiae YJM789 – YJM789 clinical isolate, OD600, 24 h, basal, primary screen (AID 1089).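 Further: growth of clinical yeast isolate S. cerevisiae YJM 789 seeded 1000 cells per well; test concentration not given here.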 As to conditions: higher = more signal, called active from +8 up or from −8 down.
Assay [3] can be described thus: S. pombe growth modifiers, basal conditions – strain 972, OD600, 24 h, no modulator, primary screen (AID 1090).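 Further: basal condition with compound alone and no growth modifier present; test concentration not given here.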 The settings on record: S. pombe 972 growth, higher = more signal, called active from +8 up or from −8 down.
Assay [4] can be described thus: budding yeast growth modifiers under rapamycin – strain BY4716, OD600, 96 h, primary screen (AID 1091). Further: test concentration not given here. As to conditions: S. cerevisiae BY4716 + rapamycin, higher = more signal, called active from +8 up or from −8 down.
The target of assay [5] is Torsin-1A-interacting protein 2 (Homo sapiens) (UniProt Q8NFQ8). In words: small molecules binding lysate-expressed LULL1 – cell lysate, human LULL1 lysate, 635/667 nm fluorescence, primary screen (AID 1092).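 Further: probe is lysate of COS7 cells overexpressing human LULL1; score merges per-feature 667 nm fluorescence with signal-to-noise.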 As to conditions: small-molecule microarray, hLULL1 lysate binding, 635 nm fluorescence; higher = more signal.
Assay [6] is described as follows: optical density change of DRC41 E. coli – strain DRC41, OD650, 24 h, E. coli filamentation project, primary screen (AID 1093).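 Further: MC1000 strain lacking acrAB efflux and sulA so SOS filamentation is blocked; test concentration not given here.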 As to conditions: E. coli DRC41 growth, higher = more signal, called active from +8 up or from −8 down.
Assay [7] in a line: probe aLefty2 binding to arrayed compounds – biochemical, biotinylated probe, 635/667 nm fluorescence, primary screen (AID 1094).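 Further: score merges spot fluorescence near 667 nm with spot signal-to-noise ratio.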 The settings on record: small-molecule microarray, higher = more signal.
In assay [8] the test system is Noggin (protein binding on small-molecule microarray). In words: small molecules binding Noggin protein – biochemical, 635/667 nm fluorescence, primary screen (AID 1095).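 Further: score merges 667 nm feature fluorescence with signal to noise over triplicate slides.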 As to conditions: 635 nm fluorescence, higher = more signal.
In assay [9] the target is Neurogenic locus notch homolog protein 3 (Homo sapiens) (UniProt Q9UM47). In words: small molecules binding NOTCH3 protein – biochemical, 635/667 nm fluorescence, primary screen (AID 1096). The settings on record: small-molecule microarray, 635 nm fluorescence, higher = more signal.
Assay [10] can be described thus: probe aEGFR binding to arrayed compounds – biochemical, biotinylated probe, 635/667 nm fluorescence, primary screen (AID 1097).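 Further: probe is a biotinylated anti-EGFR antibody binding compounds printed on slides; score combines fluorescence near 667 nm and signal to noise of each spot.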 As to conditions: small-molecule microarray, higher = more signal.
Assay [11] deals with Plasmodium falciparum Sir2 (PF13_0152, Sir2A). In words: Plasmodium falciparum Sir2A binding compounds – biochemical, small-molecule microarray, 635 nm fluorescence, primary screen (AID 1098).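 Further: score merges spot fluorescence intensity with its signal-to-noise ratio.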 As to conditions: fluorescence 635 nm, higher = more signal.
Assay [12] in a line: probe aDKK1 binding to arrayed compounds – biochemical, biotinylated probe, 635/667 nm fluorescence, primary screen (AID 1099).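 Further: score merges 667nm spot fluorescence with signal to noise across triplicate slides; reference of the scale not given here.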 The settings on record: small-molecule microarray, higher = more signal.
Assay [13] in a line: probe aCHRDL2 binding to arrayed compounds – biochemical, biotinylated probe, 635/667 nm fluorescence, primary screen (AID 1100). The settings on record: small-molecule microarray, higher = more signal.
The nature of assay [14]: change in splice reporter luminescence, either direction, cell-based, HEK293, spliceosome inhibition project, primary screen (AID 1101).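 Further: HEK293 cells carrying a splicing-competent luciferase reporter gene; test concentration not given here.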 As to conditions: HEK293 splicing luciferase reporter, 24 h, higher = more signal, called active from +8 up or from −8 down. A general note: Reporter assays use an easily measured gene product as a stand-in for the process of interest.
In assay [15] the target is Fibroblast growth factor 10 (Homo sapiens) (UniProt O15520). The assay is described as follows: compounds binding fibroblast growth factor 10 – biochemical, small-molecule microarray, 635 nm fluorescence, primary screen (AID 1102). The settings on record: FGF10 binding, fluorescence 635 nm, higher = more signal.
The subject of assay [16] is glycogen synthase kinase-3 (GSK3A per assay name; protocol says GSK3B). The assay is described as follows: compounds binding glycogen synthase kinase-3 – biochemical, small-molecule microarray, 635 nm fluorescence, GSK3A, primary screen (AID 1103). Further: the record names both GSK3A and GSK3B. As to conditions: fluorescence 635 nm, higher = more signal.
Assay [17] addresses Epidermal growth factor receptor (Homo sapiens) (UniProt P00533). The assay is described as follows: compounds binding epidermal growth factor receptor – biochemical, small-molecule microarray, 635 nm fluorescence, primary screen (AID 1104).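 Further: score merges 667 nm emission intensity with spot signal to noise over triplicate slides.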 As to conditions: EGFR binding, higher = more signal.
Assay [18] has as its target Follistatin-related protein 3 (Homo sapiens) (UniProt O95633). The assay is described as follows: compounds binding follistatin-related protein 3 – biochemical, small-molecule microarray, 635 nm fluorescence, primary screen (AID 1105).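 Further: score merges emission near 667 nm and signal to noise per printed spot across three slides.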 The settings on record: FSTL3 binding, higher = more signal.
Assay [19] has as its target Dickkopf-related protein 1 (Homo sapiens) (UniProt O94907). The assay is described as follows: small molecules binding DKK1 protein – biochemical, small-molecule microarray, 635 nm fluorescence scan, primary screen (AID 1106).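 Further: score merges emission near 667 nm with signal to noise over three replicate slides.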 The settings on record: higher = more signal.
The test system of assay [20] is Inhibin beta A chain (activin A). The assay is described as follows: small molecules binding activin A – biochemical, small-molecule microarray, 635 nm fluorescence scan, primary screen (AID 1107).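 Further: mouse activin A protein probed at 4.33 µg/mL on printed slides; score merges bound-protein fluorescence near 667 nm with spot signal-to-noise.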 The settings on record: INHBA, higher = more signal.

Our source for the composite z-score and z-score values is PubChem BioAssay.

Calls of active or inactive are those of the source.

Neurogenic locus notch homolog protein 3 (Homo sapiens), sequence (Q9UM47 whole entry, looked up): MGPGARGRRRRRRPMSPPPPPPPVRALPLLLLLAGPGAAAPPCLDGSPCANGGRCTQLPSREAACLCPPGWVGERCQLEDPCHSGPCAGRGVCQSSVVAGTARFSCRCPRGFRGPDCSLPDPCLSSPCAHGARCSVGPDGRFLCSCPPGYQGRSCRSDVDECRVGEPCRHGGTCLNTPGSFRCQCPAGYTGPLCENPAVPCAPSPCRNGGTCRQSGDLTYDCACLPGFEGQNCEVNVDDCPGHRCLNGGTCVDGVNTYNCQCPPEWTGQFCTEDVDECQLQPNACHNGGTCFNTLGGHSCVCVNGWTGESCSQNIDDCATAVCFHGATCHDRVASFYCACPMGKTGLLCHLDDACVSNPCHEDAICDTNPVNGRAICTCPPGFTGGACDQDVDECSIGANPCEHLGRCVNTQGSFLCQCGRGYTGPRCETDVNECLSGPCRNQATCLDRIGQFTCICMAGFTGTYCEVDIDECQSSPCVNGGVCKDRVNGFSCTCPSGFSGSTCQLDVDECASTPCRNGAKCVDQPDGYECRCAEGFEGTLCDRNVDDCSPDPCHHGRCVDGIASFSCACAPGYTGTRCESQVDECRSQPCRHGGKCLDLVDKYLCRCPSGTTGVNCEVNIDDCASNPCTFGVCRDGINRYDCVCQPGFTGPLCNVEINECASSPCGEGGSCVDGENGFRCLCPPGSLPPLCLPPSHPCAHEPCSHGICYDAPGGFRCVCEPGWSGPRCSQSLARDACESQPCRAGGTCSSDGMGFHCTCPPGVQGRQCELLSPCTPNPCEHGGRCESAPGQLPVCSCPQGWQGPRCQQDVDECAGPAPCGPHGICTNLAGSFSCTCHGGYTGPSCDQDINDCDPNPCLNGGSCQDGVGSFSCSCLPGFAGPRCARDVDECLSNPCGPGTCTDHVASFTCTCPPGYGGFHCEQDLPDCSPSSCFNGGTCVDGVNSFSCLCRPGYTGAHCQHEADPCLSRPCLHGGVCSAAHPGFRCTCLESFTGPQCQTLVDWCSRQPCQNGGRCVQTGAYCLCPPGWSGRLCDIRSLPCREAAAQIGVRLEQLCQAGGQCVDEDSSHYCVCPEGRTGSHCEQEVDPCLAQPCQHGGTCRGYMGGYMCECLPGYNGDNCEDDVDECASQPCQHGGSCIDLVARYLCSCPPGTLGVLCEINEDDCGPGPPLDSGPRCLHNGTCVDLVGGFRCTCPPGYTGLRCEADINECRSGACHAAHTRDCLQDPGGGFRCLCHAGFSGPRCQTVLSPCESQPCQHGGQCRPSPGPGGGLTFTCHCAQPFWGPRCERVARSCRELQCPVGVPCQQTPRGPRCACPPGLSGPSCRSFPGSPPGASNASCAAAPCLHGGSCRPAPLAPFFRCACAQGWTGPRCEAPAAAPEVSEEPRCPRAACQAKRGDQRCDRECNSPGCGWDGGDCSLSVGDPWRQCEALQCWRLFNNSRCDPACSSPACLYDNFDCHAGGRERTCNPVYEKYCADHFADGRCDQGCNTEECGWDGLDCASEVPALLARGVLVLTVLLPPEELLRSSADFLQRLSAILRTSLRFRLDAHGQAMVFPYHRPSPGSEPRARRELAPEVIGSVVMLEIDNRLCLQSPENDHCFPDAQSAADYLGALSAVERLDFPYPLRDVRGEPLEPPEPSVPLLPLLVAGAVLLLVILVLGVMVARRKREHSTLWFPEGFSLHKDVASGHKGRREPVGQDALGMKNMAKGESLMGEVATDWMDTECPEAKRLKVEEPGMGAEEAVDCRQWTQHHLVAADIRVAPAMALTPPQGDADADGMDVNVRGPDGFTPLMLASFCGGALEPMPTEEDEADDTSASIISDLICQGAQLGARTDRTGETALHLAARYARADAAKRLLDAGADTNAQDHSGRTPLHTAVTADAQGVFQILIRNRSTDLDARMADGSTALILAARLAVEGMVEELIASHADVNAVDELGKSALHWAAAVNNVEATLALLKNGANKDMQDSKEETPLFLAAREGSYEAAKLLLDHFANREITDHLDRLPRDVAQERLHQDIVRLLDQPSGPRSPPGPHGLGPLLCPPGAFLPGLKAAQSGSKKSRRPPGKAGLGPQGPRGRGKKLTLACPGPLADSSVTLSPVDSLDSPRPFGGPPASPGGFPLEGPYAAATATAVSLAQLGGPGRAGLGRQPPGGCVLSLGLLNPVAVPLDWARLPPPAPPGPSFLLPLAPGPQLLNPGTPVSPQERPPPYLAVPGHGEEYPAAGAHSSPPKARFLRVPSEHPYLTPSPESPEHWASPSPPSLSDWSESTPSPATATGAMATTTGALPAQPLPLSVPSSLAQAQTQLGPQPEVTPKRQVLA
Torsin-1A-interacting protein 2 (Homo sapiens), sequence (Q8NFQ8 whole entry, looked up): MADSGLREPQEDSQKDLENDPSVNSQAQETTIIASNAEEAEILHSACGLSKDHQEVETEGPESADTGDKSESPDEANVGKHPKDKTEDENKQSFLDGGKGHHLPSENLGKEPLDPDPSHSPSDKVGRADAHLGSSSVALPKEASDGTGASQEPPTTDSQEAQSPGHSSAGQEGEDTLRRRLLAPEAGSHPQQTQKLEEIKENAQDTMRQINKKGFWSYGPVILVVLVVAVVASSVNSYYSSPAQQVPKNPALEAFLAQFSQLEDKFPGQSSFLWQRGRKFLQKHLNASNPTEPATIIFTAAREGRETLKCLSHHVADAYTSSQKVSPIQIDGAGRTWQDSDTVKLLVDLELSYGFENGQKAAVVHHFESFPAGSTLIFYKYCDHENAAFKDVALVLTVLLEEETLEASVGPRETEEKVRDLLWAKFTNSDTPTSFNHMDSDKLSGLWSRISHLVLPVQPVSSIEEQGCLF
Follistatin-related protein 3 (Homo sapiens), sequence (O95633 whole entry, looked up): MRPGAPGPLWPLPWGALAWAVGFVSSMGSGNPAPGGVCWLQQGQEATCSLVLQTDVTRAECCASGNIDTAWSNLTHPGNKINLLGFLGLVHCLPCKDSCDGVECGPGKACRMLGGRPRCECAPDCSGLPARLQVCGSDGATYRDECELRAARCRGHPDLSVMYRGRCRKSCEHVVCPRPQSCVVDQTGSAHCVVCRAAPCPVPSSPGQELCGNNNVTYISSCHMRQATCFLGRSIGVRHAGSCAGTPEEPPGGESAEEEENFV
Epidermal growth factor receptor (Homo sapiens), sequence (P00533 whole entry, looked up): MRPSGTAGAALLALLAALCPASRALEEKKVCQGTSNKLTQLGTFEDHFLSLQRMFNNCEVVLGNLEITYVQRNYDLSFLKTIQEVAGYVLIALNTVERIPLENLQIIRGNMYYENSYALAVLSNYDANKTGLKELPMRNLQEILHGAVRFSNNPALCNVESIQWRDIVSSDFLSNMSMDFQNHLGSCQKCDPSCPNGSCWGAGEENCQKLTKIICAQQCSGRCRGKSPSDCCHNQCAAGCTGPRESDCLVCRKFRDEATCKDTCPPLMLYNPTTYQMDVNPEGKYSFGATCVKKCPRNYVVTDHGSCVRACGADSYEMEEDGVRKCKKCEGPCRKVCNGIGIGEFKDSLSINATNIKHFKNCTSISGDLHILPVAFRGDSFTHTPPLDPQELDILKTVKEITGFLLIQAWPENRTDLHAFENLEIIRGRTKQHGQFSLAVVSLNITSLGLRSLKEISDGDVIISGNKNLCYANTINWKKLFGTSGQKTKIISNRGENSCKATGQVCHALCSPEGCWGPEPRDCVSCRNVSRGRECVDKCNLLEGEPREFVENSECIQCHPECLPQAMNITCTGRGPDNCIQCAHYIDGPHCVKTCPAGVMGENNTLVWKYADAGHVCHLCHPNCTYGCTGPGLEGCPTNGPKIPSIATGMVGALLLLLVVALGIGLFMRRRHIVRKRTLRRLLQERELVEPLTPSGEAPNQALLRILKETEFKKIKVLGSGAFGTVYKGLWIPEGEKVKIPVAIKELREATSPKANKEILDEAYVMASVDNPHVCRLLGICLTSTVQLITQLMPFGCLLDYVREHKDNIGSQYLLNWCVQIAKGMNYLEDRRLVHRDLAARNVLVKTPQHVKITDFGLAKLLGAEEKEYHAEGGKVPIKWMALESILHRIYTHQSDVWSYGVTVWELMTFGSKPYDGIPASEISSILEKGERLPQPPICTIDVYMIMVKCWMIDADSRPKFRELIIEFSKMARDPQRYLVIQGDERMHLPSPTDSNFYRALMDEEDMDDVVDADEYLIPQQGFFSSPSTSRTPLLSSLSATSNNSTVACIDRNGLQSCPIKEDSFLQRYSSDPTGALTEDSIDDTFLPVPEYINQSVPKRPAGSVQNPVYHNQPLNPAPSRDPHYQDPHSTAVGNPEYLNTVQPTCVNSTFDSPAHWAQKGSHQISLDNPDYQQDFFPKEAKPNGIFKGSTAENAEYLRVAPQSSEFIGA
Fibroblast growth factor 10 (Homo sapiens), sequence (O15520 whole entry, looked up): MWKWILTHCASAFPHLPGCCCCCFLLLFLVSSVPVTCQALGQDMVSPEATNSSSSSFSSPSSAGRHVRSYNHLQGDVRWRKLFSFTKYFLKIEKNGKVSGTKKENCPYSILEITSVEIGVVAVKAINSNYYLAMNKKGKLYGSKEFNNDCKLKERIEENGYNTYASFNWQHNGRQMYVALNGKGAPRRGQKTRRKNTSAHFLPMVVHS
Dickkopf-related protein 1 (Homo sapiens), sequence (O94907 whole entry, looked up): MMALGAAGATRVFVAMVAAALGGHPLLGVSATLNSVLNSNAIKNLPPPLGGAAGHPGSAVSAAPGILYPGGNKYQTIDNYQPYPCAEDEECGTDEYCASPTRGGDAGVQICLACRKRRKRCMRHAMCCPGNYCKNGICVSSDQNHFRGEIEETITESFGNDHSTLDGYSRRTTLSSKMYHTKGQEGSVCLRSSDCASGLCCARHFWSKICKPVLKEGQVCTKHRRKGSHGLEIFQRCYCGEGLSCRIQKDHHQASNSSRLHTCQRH

Regarding `O=C(NCc1ccccc1)[C@@]1(CCS(=O)(=O)c2ccccc2)COC(c2ccc(OCCCO)cc2)=N1`, the composite z-score in [1] stood at 1.53; in [5], 3.6; in assay [7], 0.167; in assay [8], 0.16; in [9] it was 1.13; in assay [10] it was 0.0033. In addition, the composite z-score is 1.41 in [11]; 0.933 in assay [12]; 1.47 in [13]; 0.748 in assay [15]; 1.08 in assay [16]; -0.166 in [17]. Further, the results for the composite z-score in assay [18], in assay [19] and in assay [20] were 0.23, -0.594 and 0.807, respectively. Also, the z-score was -0.53 (inactive) in assay [2]; -0.111 (inactive) in [3]; 31.5 (active) in [4]; 2.12 (inactive) in [6]; -0.969 (inactive) in assay [14].

Regarding `CCCC=C(CCC)[C@@H](NC(=O)c1ccc(C(F)(F)F)cc1)c1ccccc1`, the composite z-score was 0.626 in assay [1]; 2.03 in [5]; -0.0038 in assay [7]; -0.0491 in assay [8]; 0.417 in assay [9]; -0.0565 in [10]. Further, the composite z-score was 0.658 in [11]; 0.559 in assay [12]; 0.622 in assay [13]; -0.433 in [15]; 0.662 in [16]; -0.405 in assay [17]. The results for the composite z-score in assay [18], in assay [19] and in [20] were 0.0071, -0.446 and 0.0953, respectively. Moreover, the z-score in assay [2] is 0.562 (inactive); in assay [3], -0.502 (inactive); in assay [4], 1.62 (inactive); in assay [6], -0.773 (inactive); in [14], -3.52 (inactive).

`O=[N+]([O-])c1ccc(C[n+]2ccc3ccc(O)cc3c2)o1`: the composite z-score in assay [1] was 0.536; in [5] it was 0.803; in [7] it was -0.155; in [8] it was -0.147; in assay [9], 0.791; in assay [10] it was -0.0867. Besides, the composite z-score in assay [11] was 0.595; in [12], 0.174; in [13] it was -0.144; in assay [15], 0.297; in assay [16] it was 0.314; in assay [17], 0.219. Also, the composite z-score in assay [18] came out at 0.42; in [19], 0.0242; in assay [20], 0.618. Also, the z-score in assay [2] is -0.0384 (inactive); in assay [3], -7.09 (inactive); in [4], -0.5 (inactive); in assay [6] it was -2.03 (inactive); in assay [14] it was -0.0287 (inactive).

For `C#C[C@H](O[Si](C#Cc1ccccc1)(C(C)C)C(C)C)c1ccccc1`, the composite z-score was 0.0132 in assay [1]; 0.504 in assay [5]; -0.279 in assay [7]; -0.251 in [8]; -0.406 in [9]; -0.25 in assay [10]. The composite z-score in [11] was 2.08; in assay [12], -0.156; in [13], 0.104; in [15] it was 0.0189; in assay [16] it was -0.75; in [17], -0.765. Also, the composite z-score in [18] was -0.643; in assay [19], -0.854; in assay [20] it was 0.0677. The z-score in assay [2] was -22.2 (active); in assay [3], -20.1 (active); in assay [4], -2.8 (inactive); in [6], -0.227 (inactive); in assay [14], -0.647 (inactive).

`CCOC(=O)C1=CC[C@@H](c2ccc(-c3ccc(OCc4ccccc4)cc3)c(OC)c2)N(S(=O)(=O)c2ccc(C)cc2)[C@H]1c1ccccc1`: the composite z-score was 1.46 in [1]; 2.93 in [5]; 0.158 in [7]; 0.73 in assay [8]; 1.09 in [9]; -0.0255 in assay [10]. Further, the composite z-score in [11] was 1.13; in assay [12] it was 0.583; in [13] it was 0.721; in assay [15] it was 1.24; in [16], 1.28; in [17], 0.12. The composite z-score is 1.38 in [18], 0.273 in [19] and 0.765 in [20]. The z-score in assay [2] is -0.534 (inactive); in assay [3] it was -1.27 (inactive); in assay [4], 3.66 (inactive); in [6], -0.0642 (inactive); in assay [14], -1.44 (inactive).
